Here are results for one sequence from article PMC7862700, “An all-to-all approach to the identification of sequence-specific readers for epigenetic DNA modifications on cytosine”.

Assay in all cases: DAPPL (digital affinity profiling via proximity ligation, sequencing); 10 mM Tris-HCl pH 7.5, 50 mM NaCl, 1 mM DTT, 4% glycerol, room temperature, 30 min; GST-TFs on glutathione beads, 16-mer random dsDNA library, 0.1% formaldehyde crosslink after washing; high values mean tight binding
What all share (conditions): protein: recombinant; tags: N-terminal GST; dsDNA, one strand shown

The target of test [1] is T1, FLI1 (Homo sapiens, UniProt Q01543 1-452).
T1 sequence: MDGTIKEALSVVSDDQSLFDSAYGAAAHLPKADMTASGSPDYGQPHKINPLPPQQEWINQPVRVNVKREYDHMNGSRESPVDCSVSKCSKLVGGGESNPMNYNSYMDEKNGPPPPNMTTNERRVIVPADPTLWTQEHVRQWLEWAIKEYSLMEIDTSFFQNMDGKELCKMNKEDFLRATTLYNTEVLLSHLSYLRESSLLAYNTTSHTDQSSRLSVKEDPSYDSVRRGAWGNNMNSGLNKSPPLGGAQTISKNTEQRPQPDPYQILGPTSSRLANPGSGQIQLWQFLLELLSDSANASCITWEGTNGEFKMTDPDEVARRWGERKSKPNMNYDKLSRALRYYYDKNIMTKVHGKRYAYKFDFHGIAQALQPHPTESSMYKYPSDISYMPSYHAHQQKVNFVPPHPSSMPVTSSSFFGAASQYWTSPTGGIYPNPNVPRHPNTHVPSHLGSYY
The essentials: (§1)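 After expression in yeast as GST fusions, human transcription factors were bound to glutathione beads, DNA-barcoded and mixed with a tag-only sample. The pools were incubated with 200 nmole of a 16-mer random double-stranded DNA library in Tris/NaCl/DTT/glycerol buffer (30 min, room temperature), washed and crosslinked with 0.1% formaldehyde. Proximity ligation with BsaI/T4 ligase ran for 1 h at 37 °C, before PCR amplification and sequencing on an Illumina NextSeq500. Binding signal is a hexamer's read frequency for a factor divided by its frequency for the tag-only sample.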

Test [2] has as its target T2, ELK1 (Homo sapiens, UniProt P19419 1-428).
T2 sequence: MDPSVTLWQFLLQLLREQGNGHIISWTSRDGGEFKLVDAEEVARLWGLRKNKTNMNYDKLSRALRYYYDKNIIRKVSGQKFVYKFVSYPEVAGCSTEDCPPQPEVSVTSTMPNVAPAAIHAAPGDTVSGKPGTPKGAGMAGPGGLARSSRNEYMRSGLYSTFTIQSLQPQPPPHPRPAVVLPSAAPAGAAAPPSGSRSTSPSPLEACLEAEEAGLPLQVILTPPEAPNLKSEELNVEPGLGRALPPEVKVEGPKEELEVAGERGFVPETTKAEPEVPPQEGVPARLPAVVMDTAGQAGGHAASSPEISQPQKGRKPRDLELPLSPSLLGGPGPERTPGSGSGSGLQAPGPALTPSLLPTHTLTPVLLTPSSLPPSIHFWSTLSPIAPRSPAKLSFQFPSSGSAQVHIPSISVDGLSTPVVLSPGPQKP
The essentials: as §1

Test [3] addresses T3, GABPA (Homo sapiens, UniProt Q06546 1-454).
T3 sequence: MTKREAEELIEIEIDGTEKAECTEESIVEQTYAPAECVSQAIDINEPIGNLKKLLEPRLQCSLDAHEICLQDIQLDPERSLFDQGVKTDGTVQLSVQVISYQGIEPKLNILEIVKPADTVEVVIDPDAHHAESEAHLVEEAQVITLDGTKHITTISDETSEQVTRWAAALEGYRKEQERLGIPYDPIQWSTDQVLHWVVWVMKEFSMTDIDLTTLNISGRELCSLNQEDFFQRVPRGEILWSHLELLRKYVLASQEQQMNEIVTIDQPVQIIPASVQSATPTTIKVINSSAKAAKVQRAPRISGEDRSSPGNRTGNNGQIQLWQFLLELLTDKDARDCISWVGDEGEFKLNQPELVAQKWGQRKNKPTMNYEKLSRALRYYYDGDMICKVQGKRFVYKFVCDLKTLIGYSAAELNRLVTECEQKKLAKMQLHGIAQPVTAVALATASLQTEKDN
The essentials:
as §1

The target of test [4] is T4, ERG (Homo sapiens, UniProt P11308 1-479).
T4 sequence: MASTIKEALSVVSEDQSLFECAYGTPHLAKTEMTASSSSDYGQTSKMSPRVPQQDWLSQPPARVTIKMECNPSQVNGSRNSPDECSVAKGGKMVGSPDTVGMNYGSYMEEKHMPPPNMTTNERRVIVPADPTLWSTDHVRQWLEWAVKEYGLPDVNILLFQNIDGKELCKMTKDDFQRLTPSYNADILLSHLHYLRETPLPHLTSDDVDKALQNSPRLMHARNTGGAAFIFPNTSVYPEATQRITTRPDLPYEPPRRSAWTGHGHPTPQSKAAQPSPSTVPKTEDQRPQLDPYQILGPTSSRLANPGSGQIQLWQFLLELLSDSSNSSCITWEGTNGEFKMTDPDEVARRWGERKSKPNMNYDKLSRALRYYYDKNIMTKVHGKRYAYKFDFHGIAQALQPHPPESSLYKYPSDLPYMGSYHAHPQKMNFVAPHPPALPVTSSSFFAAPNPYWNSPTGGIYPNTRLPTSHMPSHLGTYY
The method in brief: as §1

Test [5] concerns the target ELF1 (Homo sapiens, UniProt P32519 1-619). The method in brief: as §1
Test [6] deals with T5, EHF (Homo sapiens, UniProt Q9NZC4 1-300).
T5 sequence: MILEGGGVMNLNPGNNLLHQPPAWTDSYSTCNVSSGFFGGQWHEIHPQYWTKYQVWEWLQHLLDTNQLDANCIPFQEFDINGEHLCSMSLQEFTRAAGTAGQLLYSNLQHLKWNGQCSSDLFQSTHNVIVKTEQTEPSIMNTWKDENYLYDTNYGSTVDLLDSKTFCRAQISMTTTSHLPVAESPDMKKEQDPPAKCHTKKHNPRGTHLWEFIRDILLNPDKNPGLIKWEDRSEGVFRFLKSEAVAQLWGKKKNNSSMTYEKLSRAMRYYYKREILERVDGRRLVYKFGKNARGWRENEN
The essentials: as §1

In test [7] the target is SPI1 (Homo sapiens, UniProt P17947 1-270). The method in brief:
as §1

The target in test [8] is SPIB (Homo sapiens, UniProt Q01892 1-262). The method in brief:
as §1

Test [9] concerns the target T6, ELK3 (Homo sapiens, UniProt P41970 1-407).
T6 sequence: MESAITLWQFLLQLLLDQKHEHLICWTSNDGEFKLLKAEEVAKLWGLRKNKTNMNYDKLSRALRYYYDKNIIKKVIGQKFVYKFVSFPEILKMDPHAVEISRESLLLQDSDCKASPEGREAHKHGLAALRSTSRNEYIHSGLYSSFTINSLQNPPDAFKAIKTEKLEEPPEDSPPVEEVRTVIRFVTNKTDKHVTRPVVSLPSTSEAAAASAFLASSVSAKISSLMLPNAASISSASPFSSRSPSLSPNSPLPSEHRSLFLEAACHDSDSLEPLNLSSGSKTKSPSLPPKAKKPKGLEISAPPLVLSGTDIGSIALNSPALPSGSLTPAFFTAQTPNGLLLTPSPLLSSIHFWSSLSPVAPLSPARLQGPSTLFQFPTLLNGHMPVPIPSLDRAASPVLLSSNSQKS
The method in brief:
as §1

In test [10] the target is T7, FEV (Homo sapiens, UniProt Q99581 1-238).
T7 sequence: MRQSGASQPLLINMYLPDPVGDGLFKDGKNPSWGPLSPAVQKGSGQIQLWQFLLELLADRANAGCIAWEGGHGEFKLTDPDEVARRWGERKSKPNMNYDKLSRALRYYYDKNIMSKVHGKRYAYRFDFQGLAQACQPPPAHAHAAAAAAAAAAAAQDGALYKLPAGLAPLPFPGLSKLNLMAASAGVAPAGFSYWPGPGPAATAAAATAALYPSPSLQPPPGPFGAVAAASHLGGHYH
The method in brief: as §1

The target of test [11] is ETV5 (Homo sapiens, UniProt P41161 1-510). The essentials: as §1
Test [12] has as its target T8, SPIC (Homo sapiens, UniProt Q8N5J4 1-248).
T8 sequence: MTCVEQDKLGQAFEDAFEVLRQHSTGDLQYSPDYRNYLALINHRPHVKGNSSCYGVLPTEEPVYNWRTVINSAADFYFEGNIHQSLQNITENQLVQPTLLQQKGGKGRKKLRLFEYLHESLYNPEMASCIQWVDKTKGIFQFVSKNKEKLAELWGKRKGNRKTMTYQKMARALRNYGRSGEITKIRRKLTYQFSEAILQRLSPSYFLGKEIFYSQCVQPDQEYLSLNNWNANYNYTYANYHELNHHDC
The method in brief: as §1

Test [13] concerns the target ELF4 (Homo sapiens, UniProt Q99607 1-663). The essentials:
as §1

Test [14] addresses T9, ERF (Homo sapiens, UniProt P50548 1-548).
T9 sequence: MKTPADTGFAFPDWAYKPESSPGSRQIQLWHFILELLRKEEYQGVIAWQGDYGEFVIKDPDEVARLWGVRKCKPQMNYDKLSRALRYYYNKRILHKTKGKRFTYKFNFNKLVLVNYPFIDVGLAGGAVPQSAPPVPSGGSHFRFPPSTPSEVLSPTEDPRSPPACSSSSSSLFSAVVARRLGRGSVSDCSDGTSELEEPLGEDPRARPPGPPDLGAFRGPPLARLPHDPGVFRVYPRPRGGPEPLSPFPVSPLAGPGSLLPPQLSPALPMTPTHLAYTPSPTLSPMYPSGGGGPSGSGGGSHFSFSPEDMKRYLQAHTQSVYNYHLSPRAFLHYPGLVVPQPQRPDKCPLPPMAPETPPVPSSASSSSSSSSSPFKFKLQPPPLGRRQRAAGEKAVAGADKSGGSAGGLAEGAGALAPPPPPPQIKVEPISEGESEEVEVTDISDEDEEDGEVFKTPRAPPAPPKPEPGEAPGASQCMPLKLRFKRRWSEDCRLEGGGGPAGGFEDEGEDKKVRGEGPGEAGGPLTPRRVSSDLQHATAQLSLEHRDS
The essentials: as §1

For test [15], the target named is T10, ETV3L (Homo sapiens, UniProt Q6ZN32 1-361).
T10 sequence: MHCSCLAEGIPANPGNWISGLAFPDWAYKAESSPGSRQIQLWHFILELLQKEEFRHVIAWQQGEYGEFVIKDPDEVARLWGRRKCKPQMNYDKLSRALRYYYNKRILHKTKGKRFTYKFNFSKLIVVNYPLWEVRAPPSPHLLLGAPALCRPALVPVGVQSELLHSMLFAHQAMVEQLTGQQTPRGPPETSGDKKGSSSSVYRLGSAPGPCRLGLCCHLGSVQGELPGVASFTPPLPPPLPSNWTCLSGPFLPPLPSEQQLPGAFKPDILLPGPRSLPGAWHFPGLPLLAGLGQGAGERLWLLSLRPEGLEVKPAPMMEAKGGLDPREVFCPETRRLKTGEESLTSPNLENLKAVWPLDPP
The method in brief: as §1

Test [16] concerns the target T11, ETS2 (Homo sapiens, UniProt P15036 1-469).
T11 sequence: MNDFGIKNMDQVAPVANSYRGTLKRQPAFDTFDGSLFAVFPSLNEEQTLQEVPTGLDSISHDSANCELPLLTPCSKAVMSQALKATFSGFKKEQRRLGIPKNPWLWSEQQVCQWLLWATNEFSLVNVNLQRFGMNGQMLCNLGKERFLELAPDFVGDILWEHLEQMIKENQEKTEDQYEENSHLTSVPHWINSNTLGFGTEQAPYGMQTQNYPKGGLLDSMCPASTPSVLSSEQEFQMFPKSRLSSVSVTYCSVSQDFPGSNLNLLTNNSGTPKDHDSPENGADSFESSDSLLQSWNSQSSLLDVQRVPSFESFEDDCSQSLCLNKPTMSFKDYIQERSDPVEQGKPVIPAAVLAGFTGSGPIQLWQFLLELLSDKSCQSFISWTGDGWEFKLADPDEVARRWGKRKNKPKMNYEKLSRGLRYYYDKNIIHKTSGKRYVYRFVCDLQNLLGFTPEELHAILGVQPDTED
The method in brief: as §1

Test [17] addresses T12, ETV3 (Homo sapiens, UniProt P41162-2 1-143).
T12 sequence: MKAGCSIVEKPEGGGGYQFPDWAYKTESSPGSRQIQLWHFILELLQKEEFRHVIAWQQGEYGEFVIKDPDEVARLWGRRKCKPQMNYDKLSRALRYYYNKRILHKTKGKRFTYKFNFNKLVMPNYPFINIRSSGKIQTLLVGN
The method in brief: as §1

Sequence of ELF4 (Q99607 whole entry): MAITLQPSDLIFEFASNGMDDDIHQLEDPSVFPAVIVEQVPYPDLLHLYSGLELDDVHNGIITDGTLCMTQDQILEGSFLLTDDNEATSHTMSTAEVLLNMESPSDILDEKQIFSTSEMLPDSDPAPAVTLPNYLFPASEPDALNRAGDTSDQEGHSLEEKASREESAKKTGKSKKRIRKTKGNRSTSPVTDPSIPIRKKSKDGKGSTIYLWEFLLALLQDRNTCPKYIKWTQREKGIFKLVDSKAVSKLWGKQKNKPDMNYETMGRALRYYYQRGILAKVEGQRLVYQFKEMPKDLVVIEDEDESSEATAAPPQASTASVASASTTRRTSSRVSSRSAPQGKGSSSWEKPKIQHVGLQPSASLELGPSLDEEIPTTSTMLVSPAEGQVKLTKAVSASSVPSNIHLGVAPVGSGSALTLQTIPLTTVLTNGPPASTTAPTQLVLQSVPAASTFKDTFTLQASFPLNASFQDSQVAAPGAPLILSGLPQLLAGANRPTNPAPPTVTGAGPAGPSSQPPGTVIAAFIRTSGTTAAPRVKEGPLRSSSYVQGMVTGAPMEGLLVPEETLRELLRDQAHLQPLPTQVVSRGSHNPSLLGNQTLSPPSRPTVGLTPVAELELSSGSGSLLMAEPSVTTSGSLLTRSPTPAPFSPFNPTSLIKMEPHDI
Sequence of ETV5 (P41161 whole entry): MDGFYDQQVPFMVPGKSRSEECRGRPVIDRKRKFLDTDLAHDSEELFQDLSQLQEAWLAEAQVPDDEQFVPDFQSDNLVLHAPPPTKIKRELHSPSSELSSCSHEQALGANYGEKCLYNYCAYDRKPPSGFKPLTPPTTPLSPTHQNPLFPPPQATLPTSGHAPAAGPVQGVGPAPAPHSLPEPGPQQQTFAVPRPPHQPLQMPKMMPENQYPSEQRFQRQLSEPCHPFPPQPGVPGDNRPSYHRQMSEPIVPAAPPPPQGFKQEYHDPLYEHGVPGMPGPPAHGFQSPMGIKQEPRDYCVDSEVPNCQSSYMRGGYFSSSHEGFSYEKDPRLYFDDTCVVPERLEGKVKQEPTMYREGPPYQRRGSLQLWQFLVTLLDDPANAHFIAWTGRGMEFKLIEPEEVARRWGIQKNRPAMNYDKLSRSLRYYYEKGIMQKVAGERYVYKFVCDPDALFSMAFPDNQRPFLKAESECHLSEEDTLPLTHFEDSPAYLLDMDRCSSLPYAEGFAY
Sequence of ELF1 (P32519 whole entry): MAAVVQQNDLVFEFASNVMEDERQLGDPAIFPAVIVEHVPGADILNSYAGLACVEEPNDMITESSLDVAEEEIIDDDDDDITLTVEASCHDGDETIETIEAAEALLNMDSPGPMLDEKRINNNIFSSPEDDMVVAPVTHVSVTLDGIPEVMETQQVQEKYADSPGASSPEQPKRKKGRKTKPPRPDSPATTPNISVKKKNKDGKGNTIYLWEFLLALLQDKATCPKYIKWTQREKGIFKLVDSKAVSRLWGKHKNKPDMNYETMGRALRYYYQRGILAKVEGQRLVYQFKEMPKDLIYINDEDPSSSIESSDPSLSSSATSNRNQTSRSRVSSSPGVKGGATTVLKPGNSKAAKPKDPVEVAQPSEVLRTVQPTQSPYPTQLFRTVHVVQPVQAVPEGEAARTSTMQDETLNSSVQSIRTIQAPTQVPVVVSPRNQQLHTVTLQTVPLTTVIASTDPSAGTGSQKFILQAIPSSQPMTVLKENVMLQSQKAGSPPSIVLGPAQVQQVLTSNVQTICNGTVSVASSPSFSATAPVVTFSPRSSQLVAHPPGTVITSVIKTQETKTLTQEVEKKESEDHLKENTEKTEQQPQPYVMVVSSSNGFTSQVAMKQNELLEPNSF
Sequence of SPIB (Q01892 whole entry): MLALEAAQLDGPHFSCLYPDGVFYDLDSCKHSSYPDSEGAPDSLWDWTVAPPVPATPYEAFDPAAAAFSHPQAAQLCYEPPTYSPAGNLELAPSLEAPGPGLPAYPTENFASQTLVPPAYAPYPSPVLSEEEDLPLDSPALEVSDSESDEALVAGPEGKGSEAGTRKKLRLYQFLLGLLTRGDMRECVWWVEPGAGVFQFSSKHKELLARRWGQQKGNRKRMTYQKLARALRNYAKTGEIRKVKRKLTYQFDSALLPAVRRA

Take GTCTTG: the binding signal was 1.02 fold enrichment (6-mer frequency, TF over GST control) in test [1]; 1.02 fold enrichment (6-mer frequency, TF over GST control) in [2]; 1.11 fold enrichment (6-mer frequency, TF over GST control) in test [3]; 1.05 fold enrichment (6-mer frequency, TF over GST control) in test [4]; 1 fold enrichment (6-mer frequency, TF over GST control) in test [5]; 1.09 fold enrichment (6-mer frequency, TF over GST control) in [6]. Moreover, the binding signal in [7] is 1.01 fold enrichment (6-mer frequency, TF over GST control); in test [8], 1.04 fold enrichment (6-mer frequency, TF over GST control); in test [9] it was 1.17 fold enrichment (6-mer frequency, TF over GST control); in test [10] it was 1.01 fold enrichment (6-mer frequency, TF over GST control); in test [11], 1.01 fold enrichment (6-mer frequency, TF over GST control); in [12], 1.11 fold enrichment (6-mer frequency, TF over GST control). In addition, the binding signal in [13] is 1.06 fold enrichment (6-mer frequency, TF over GST control); in [14], 1.15 fold enrichment (6-mer frequency, TF over GST control); in test [15] it was 1.04 fold enrichment (6-mer frequency, TF over GST control); in [16], 1 fold enrichment (6-mer frequency, TF over GST control); in [17] it was 1 fold enrichment (6-mer frequency, TF over GST control).
